Assay outcomes deposited in PubChem BioAssay by several laboratories.
NR3A LBD binder: modulators (binders) of human NR3A ligand-binding domain | NR3A LBD differential scanning fluorimetry, Tm shift; 0% = protein alone, 100% = glycine-bound protein | Tm shift relative to glycine control, % at 25 µM | actives 2.5% (n = 340,000);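 active = melting temperature shift of at least 10% of the positive control shift, at one fixed dose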
NadD inh: inhibitors of Staphylococcus aureus NadD; purified NadD enzyme, colorimetric absorbance read-out; inhibition, % at 20 µM; actives 0.78% (n = 360,000); in the data active = inhibition above about 26%
SKN-1 block: inhibitors of C. elegans SKN-1; C. elegans VP596 Pgst-4::GFP/RFP ratio, acrylamide-induced, 24 h; inhibition, % at 21.8 µM; actives 0.49% (n = 360,000); AID 624304;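 active = interference check ratio from 0.5 to 1.5 plus GFP to RFP signal ratio inhibition reaching or exceeding a fixed threshold, cut at about 30% in these data, passing the limit was not always enough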
esBAF inh: blocks esBAF chromatin remodeling in mouse ES cells | AID 602393 | actives 2% (n = 350,000) | reporter increase, % at 12.5 µM | Bmi1-luciferase knock-in reporter, 24 h; 100% = twice the neutral-well signal; in the data active = activation above about 40%;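 note: 0% = median of the plate's neutral control wells and 100% = double that signal; a rise in the Bmi1 reporter signal indicates esBAF inhibition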
SMARCA2 activ: increases SMARCA2 function in MMTV reporter cells; activation, % at 9.1 µM; MG213 cells, MMTV-luciferase reporter, dexamethasone, overnight; actives 1% (n = 370,000); in the data active = activation above about 7.8%;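 note: 0% = vehicle wells and 100% = reference activator wells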
Vif imaging: inhibitors of HIV Vif; HEK293T cells, Vif self-association by quenched fluorescence, imaging, 24 h; inhibition, % at 7.49 µM; actives 0.35% (n = 340,000); in the data active = inhibition above about 50%, passing the limit was not always enough
NadD inh conf: confirmation of Staphylococcus aureus NadD inhibitors; inhibition, % at 20 µM; purified S. aureus NadD, colorimetric enzyme assay; shares compounds with NadD inh; actives 13% (n = 2,000); in the data active = inhibition mostly above about 42%, no sharp cut-off; inactive = mostly below about 42%
Active calls of the source: *; · = no result given. Only some compounds are listed: those with a hit (about 5.2% of all), similar ones and a draw of the others.

SMILES	NR3A LBD binder	NadD inh	SKN-1 block	esBAF inh	SMARCA2 activ	Vif imaging	NadD inh conf
C[C@H]1CN([C@@H](C)CO)C(=O)Cc2cc(NC(=O)Cc3ccccc3)ccc2O[C@H]1CN(C)S(C)(=O)=O	·	·	·	2	·	·	·
Clc1ccccc1-c1ccc(/C=N/Nc2nncc(-c3ccccc3)n2)o1	-12	32*	4	·	-3	-5	10
C[C@@H]1CN([C@@H](C)CO)C(=O)c2cccc(NS(C)(=O)=O)c2O[C@H]1CN(C)S(=O)(=O)c1ccc(Cl)cc1	·	·	·	-5	·	·	·
CC(C)[C@H](NC(=O)c1ccccc1F)C(=O)Nc1ccc2c(c1)OCO2	0	3	9	3	1	-4	·
Cc1ccc(NC(=O)CC2Nc3ccccc3NC2=O)cc1Cl (stereo unspecified)	10*	31*	6	39	3	-1	14
C[C@@H]1CN([C@H](C)CO)C(=O)c2cc(C#CCc3ccccc3)cnc2O[C@H]1CN(C)Cc1cccnc1	·	·	·	-2	·	·	·
O=C(Nc1ccc(S(=O)(=O)Nc2nccs2)cc1)c1cccc(N2C(=O)c3ccccc3C2=O)c1	2	39*	13	·	-5	3	58*
COc1ccc(C(=O)c2[nH]c(N)c(C(=O)NCCc3c[nH]c4ccccc34)c2-c2ccc(Br)cc2)cc1	·	44*	4	·	-6	·	29
O=C(C[C@@H]1CC[C@H]2[C@@H](COC[C@H](O)CN2Cc2cccc(Cl)c2)O1)NCC1CCCCC1	·	·	·	6	·	·	·
CCCCOc1ccc(C(=O)NCC(=O)OCCCOC(=O)CNC(=O)c2ccc(OCCCC)cc2)cc1	·	6	8	2	-2	·	·
CCOc1ccc(CCN2C(=O)C(=O)N([C@@H](CC(C)C)CN3CCC[C@H]3CN3C(=O)C(=O)NC[C@@H]3Cc3ccccc3)C[C@@H]2Cc2ccccc2)cc1	·	34*	7	·	-1	·	38
C[C@H](CO)N1C[C@H](C)[C@H](CN(C)Cc2ccc(C(F)(F)F)cc2)Oc2c(NC(=O)c3cnccn3)cccc2C1=O	·	·	·	-1	·	·	·
NC(=O)/C(=N\OC(=O)c1ccco1)c1nc(-c2ccc(Br)cc2)cs1	-4	30*	-13	21	2	-3	49*
CCOc1ccccc1NC(=O)C(OC(=O)c1ccc(NC(=O)CC#N)cc1)c1ccccc1 (stereo unspecified)	9	28*	11	·	-1	-6	43
O=C(Nc1cccc2nsnc12)c1ccc(-c2cccc(Cl)c2)o1	1	45*	-6	-3	1	3	5
CN1CCc2c(sc(/N=C/c3c[nH]c4ccccc34)c2C#N)C1	-7	44*	27	·	4	25	-14
Cc1ccc(S(=O)(=O)N(C)C[C@@H]2OCCCC[C@H](C)Oc3ccc(NC(=O)Nc4ccccc4)cc3C(=O)N([C@@H](C)CO)C[C@H]2C)cc1	·	·	·	0	·	·	·
N#Cc1cccnc1N1CCN(C(=O)c2cccc3c2C(=O)c2ccc(-c4ccc(Cl)c(C(F)(F)F)c4)cc2S3(=O)=O)CC1	-3	35*	22	-1	·	4	3
CO[C@@H]1CN(C)C(=O)c2cc(NC(=O)c3cc(C)on3)ccc2OC[C@H](C)N(C(=O)C2CC2)C[C@H]1C	·	·	·	-3	·	·	·
Cc1ccc(C(=O)N2CCN(C3c4cccc5cccc(c45)C3NS(=O)(=O)c3ccccc3)CC2)cc1 (stereo unspecified)	0	36*	0	-12	-1	-3	19
Cc1ccc(C2C(C=Nc3c(C)n(C)n(-c4ccccc4)c3=O)=C(c3ccccc3)Oc3ccccc32)cc1 (stereo unspecified)	2	38*	11	·	3	17	11
N#C/C(=C\Nc1ccc2cn[nH]c2c1)c1nc(-c2ccc(Cl)cc2)cs1	3	40*	25	·	3	-4	3
C[C@@H]1CN([C@H](C)CO)C(=O)c2cc(C#CCN(C)C)cnc2O[C@H]1CN(C)C(=O)CN1CCOCC1	·	·	·	2	·	·	·
Cc1ccc(-n2c(O)c(C=Nc3ccccc3-c3n[nH]c(=S)[nH]c3=O)c3ccccc3c2=O)cc1C	-6	39*	-6	·	0	4	62*
Cc1cc2nc(-c3ccco3)c(Cc3ccccc3C(F)(F)F)n2c(C)c1Br	·	42*	4	·	-1	·	28
SMILES	NR3A LBD binder	NadD inh	SKN-1 block	esBAF inh	SMARCA2 activ	Vif imaging	NadD inh conf
O=C(CSCc1ccccc1)Nc1ccc2c(c1)OCO2	-1	6	6	33	-1	12	·
Cc1ccc2[nH]c(=O)c(C(c3nnnn3Cc3ccccc3)N3CCc4ccccc43)cc2c1 (stereo unspecified)	-9	32*	5	-6	0	-6	22
Cc1cc(C)nc(NC(=NCCc2c[nH]c3ccccc23)NC(=O)c2ccco2)n1	-2	26	3	-3	-1	-5	·
CO[C@H]1CN(C)C(=O)c2ccc(NC(=O)Nc3cc(F)ccc3F)cc2OC[C@@H](C)N(C(=O)c2cnccn2)C[C@H]1C	·	·	·	-3	·	·	·
O=C(Cc1ccncc1)NCC[C@H]1CC[C@@H](NC(=O)C2CCOCC2)[C@@H](CO)O1	·	·	·	-6	·	·	·
O=C(NNC(=O)c1ccccc1O)c1ccc(NS(=O)(=O)c2ccc(F)c(F)c2)cc1	-2	-1	-6	·	-2	-4	·
CCOc1ccc(-c2nnc(NC(=O)c3ccc(OCC(C)C)c(OC)c3)o2)cc1	-2	37*	18	21	1	1	5
CCOC(=O)Cc1cc(-c2ccc(OC)cc2)nc2ccc3ccccc3c12	-1	10	14	·	0	3	·
COCCn1c(C)cc(C2=NNC(=Nc3ccccc3)SC2)c1C	-4	36*	27	-12	-2	·	4
N=c1c(S(=O)(=O)c2ccc(Br)cc2)cc2c(=O)n3ccccc3nc2n1Cc1ccccc1	-14	32*	18	-5	2	4	30
CC(NC(=O)c1ccc(F)cc1)C(c1cccs1)N1CCN(C)CC1 (stereo unspecified)	-2	-5	12	·	-1	0	·
COc1ccc(C2C=C(C34CC5CC(CC(C5)C3)C4)NC(=S)N2)cc1OC (stereo unspecified)	7	29*	7	·	1	1	31
Nc1c(C(=O)O)sc2nc(-c3ccccc3)cc(-c3ccc(F)cc3)c12	0	35*	8	1	-1	-20	26
Cc1cc2oc(=O)cc(CN3CCc4ccccc43)c2cc1Cl	-3	32*	29	-8	-1	-10	3
CCNC(=O)C[C@@H]1CC[C@H](NC(=O)C2CCOCC2)[C@@H](CO)O1	·	·	·	-1	·	·	·
CC(=O)N(C)C[C@H]1Oc2ncc(-c3cccnc3)cc2C(=O)N([C@H](C)CO)C[C@H]1C	·	·	·	1	·	·	·
CCc1ccc(NC(=O)c2cc(Br)ccc2Br)cc1	·	·	·	·	0	·	·
